Data published in paper PMC4336329 (PLoS ONE, 2015).
Among all 310,000 compounds or so, about 14,000 (4.5%) showed an effect of 50% or more. Effects have a minus sign here. Only a selection was taken, and strong results are over-represented in it overall.

target: human ether-à-go-go-related gene (hERG) potassium channel (human, UniProt Q12809); test: primary screen, population patch clamp on CHO cells stably expressing hERG; higher = less effect of the substance
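Further: peak tail current of the secondary pulse compared with the same well before compound.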

human ether-à-go-go-related gene (hERG) potassium channel, sequence (Q12809 whole entry, looked up): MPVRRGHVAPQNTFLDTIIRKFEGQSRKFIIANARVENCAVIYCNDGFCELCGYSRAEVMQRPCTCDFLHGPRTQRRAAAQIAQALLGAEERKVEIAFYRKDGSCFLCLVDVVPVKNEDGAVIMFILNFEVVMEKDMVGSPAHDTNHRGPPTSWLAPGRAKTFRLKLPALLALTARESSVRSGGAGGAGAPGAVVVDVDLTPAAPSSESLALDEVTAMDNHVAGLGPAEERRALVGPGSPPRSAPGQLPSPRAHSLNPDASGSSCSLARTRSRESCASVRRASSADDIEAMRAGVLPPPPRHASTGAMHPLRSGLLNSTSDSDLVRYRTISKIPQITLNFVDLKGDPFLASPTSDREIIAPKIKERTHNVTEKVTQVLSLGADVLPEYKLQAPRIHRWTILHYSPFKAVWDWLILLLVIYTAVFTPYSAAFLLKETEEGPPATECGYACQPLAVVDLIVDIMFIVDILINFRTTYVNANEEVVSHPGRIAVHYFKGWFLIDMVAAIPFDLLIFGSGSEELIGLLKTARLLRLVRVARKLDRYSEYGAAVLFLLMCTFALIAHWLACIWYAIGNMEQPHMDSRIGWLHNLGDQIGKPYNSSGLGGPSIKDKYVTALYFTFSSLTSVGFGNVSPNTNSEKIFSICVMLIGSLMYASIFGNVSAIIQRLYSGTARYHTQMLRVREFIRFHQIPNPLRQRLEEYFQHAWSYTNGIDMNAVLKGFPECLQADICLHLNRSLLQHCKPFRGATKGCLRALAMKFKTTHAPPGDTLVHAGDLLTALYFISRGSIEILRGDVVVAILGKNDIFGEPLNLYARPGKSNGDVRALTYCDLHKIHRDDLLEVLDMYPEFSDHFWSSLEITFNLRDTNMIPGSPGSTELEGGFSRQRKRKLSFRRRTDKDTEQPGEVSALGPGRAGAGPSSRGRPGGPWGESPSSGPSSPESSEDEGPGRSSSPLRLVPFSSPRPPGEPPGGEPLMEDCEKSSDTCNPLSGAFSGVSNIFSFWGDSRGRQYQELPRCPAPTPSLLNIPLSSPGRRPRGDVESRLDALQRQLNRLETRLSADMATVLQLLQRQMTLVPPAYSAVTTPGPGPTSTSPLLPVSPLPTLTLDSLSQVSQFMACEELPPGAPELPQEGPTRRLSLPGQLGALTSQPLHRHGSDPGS

| SMILES | hERG current change (%, negative = inhibition) at 10uM |
| --- | --- |
| Nc1c(C(=O)Nc2ccc3c(c2)OCCO3)nnn1Cc1cccc(F)c1 | -4.88% |
| Cc1ccc(S(=O)(=O)c2cc3c(=O)n4cccc(C)c4nc3n(Cc3ccncc3)c2=N)cc1 | -40.8% |
| CCOc1ccc(-c2nc(C#N)c(NCC(C)C)o2)cc1 | 7.61% |
| CCCCN(Cc1ccccc1)C(=O)C1CCN(Cc2sccc2C)CC1.O=C(O)C(=O)O | -68.3% |
| Cc1ccc(C2CC2C(=O)NNC(=S)Nc2cccc(Cl)c2)cc1 (stereo not drawn) | -4.44% |
| O=C(Nc1ccc(Cl)cc1)N1CC2CC(C1)c1cccc(=O)n1C2 (stereo not drawn) | 4.31% |
| C=CCc1cccc2cc(C(=O)N(CC)CC)c(=O)oc12 | -6.47% |
| CCOc1ccccc1N1CCN(CC(O)COc2ccc3c(C)cc(=O)oc3c2)CC1 (stereo not drawn) | -53.1% |
| O=C(Nc1cccc(S(=O)(=O)N2CCOCC2)c1)c1cc([N+](=O)[O-])ccc1N1CCOCC1 | -15.2% |
| CCn1nc(C)c(CNC(=O)CC2C(=O)NCCN2CC(C)C)c1C (stereo not drawn) | 11.7% |
| COc1cc(NC(=O)Cc2ccccc2)cc(OC)c1 | -4.79% |
| O=C(CSc1ccc(Cl)cc1Cl)N1CCC(c2nc3ccccc3s2)CC1 | -14.5% |
| CCOC(=O)N1CCN(c2cc(N3CCOCC3)c(F)cc2[N+](=O)[O-])CC1 | -18.2% |
| O=C(Cn1cnc2c(cnn2-c2ccccc2)c1=O)Nc1cc(S(=O)(=O)N2CCOCC2)ccc1Cl | -32.2% |
| C/C(=N\NC(=O)c1cc(-c2cccc([N+](=O)[O-])c2)n[nH]1)c1ccc(F)cc1 | 8.28% |
| Br.CC(C)CC(N)C(=O)OCc1ccc([N+](=O)[O-])cc1 (stereo not drawn) | 7.33% |
| COc1ccc2c(C)cc(SC3CCOC3=O)nc2c1 (stereo not drawn) | -0.712% |
| Cc1nn2c(NCCN(C)C)c3c(nc2c1-c1ccccc1)CCCC3 | -41.4% |
| CCOc1ccc(Nc2nc3c(C)cccc3cc2C#N)cc1 | 4.76% |
| c1ccc(OCCCc2nc(-c3ccccn3)no2)cc1 | -0.0161% |
| Cc1cccc(Cn2nc(C(C)(C)C)cc2C(=O)Nc2ccc(F)cc2)c1 | 14.8% |
| COc1ccc(C(=O)N=C2SC3CS(=O)(=O)CC3N2c2ccccc2)cc1OC (stereo not drawn) | 11% |
| CC(OCC(O)CN(C)Cc1nc2ccccc2c(=O)[nH]1)c1ccc(Cl)cc1 (stereo not drawn) | -34% |

| SMILES | hERG current change (%, negative = inhibition) at 10uM |
| --- | --- |
| O=C(CCN1C(=O)COc2ccccc21)NCc1cccnc1 | 6.28% |
| CCCN1CCC(=O)N([C@H](COc2ccccc2)Cc2ccccc2)CC1 | -68.1% |
| Cc1csc(SCC(=O)Nc2nc(-c3ccccc3)cs2)n1 | -8.35% |
| CCc1cccc(NS(=O)(=O)c2c(C)nc3scc(C)n3c2=O)c1 | 9.84% |
| CCOC(=O)C1CCN(C(=O)CN(c2cc(OC)ccc2OC)S(=O)(=O)c2ccccc2)CC1 | -2.73% |
| CC(C1CC2CCC1C2)N1CC(O)=C(c2nc3ccccc3[nH]2)C1=N (stereo not drawn) | -17.9% |
| CCCCn1nnc(NC(=O)c2ccc(-c3cccc(Cl)c3)o2)n1 | -40.8% |
| CCS(=O)(=O)c1nc(S(=O)(=O)c2ccc(C)cc2)c(N2CCC3(CC2)OCCO3)s1 | -35.4% |
| CCOC(=O)C1(Cc2ccc(OC)cc2)CCN(C(=O)CCN2CCCC2=O)CC1 | -3.22% |
| COC(=O)N1C(=O)[C@](c2ccc(Cl)cc2)(C(C)C)N1C(=O)OC | 7.07% |
| Cc1ccc(CN2C(=O)[C@@H]3Cc4c([nH]c5ccccc45)C(C)(C)N3C2=O)cc1 | 7.62% |
| COc1cccc(Nc2nc(CN3CCOCC3)nc3sc4c(c23)CCCC4)c1 | -53.1% |
| CCC(=O)Nc1ccc(NC(=O)c2cc3ccccc3o2)cc1 | -2.45% |
| CCC(c1nnnn1C1CCCCC1)N1CCN(C2CCCC2)CC1.Cl (stereo not drawn) | -3.77% |
| Cc1csc(NC(=O)CSc2ccc(-c3ccc(F)cc3)nn2)n1 | -26.8% |
| Cn1c(CCN2CCN(c3ccccn3)CC2)nc2cc(NC(=O)COc3ccc(Cl)cc3)ccc21 | -22.7% |
| O=C(Nc1ccc(SC(F)F)cc1)c1ccc2nccnc2c1 | -17.1% |
| COc1ccc(N2CCN(Cc3nc(N)nc(N4CCCc5ccccc54)n3)CC2)cc1 | -27.9% |
| CC(=O)Nc1ccccc1NC(=O)COc1cccc2ccccc12 | 18.9% |
| Cn1c(SCC(=O)N2CCOCC2)nnc1-c1ccc2ncccc2c1 | 15.4% |
| CCn1c(SCC(=O)N(Cc2ccccc2)C2CCS(=O)(=O)C2)nc2ccccc2c1=O (stereo not drawn) | -61% |
| CN(C)CCN(Cc1ccccc1)S(=O)(=O)c1ccc(-c2ccc(=O)[nH]n2)s1 | -67.4% |
| N#Cc1ccccc1S(=O)(=O)N1CCN(CC(=O)NCC2(N3CCOCC3)CCCCC2)CC1 | -27.3% |

| SMILES | hERG current change (%, negative = inhibition) at 10uM |
| --- | --- |
| O=C(CSc1nnc(Cc2cccs2)n1Cc1ccco1)Nc1ccc(Cl)cc1Cl | -57.1% |
| CCS(=O)(=O)NCC(c1cccnc1)N1CCN(c2ccccc2OC)CC1 (stereo not drawn) | 0.421% |
| CN(C)c1ccc(CN(C(=O)COc2ccc(F)cc2)C2CCS(=O)(=O)C2)cc1 (stereo not drawn) | -16.6% |
| CC1=CC(c2ccccc2)n2nc(N3C(=O)C4CC=CCC4C3=O)nc2N1 (stereo not drawn) | -7.93% |
| O=C(CSc1nnc(CNC(=O)c2ccco2)o1)c1ccccc1 | 4.14% |
| CN(C)c1ccc(-c2sc(Nc3ccccc3)n[n+]2-c2ccc(F)cc2)cc1.[Cl-] | -73.1% |
| CCc1noc(C)c1C(=O)OCC(=O)NC(=O)c1ccccc1OC | 12.5% |
| Cc1ccc(S(=O)(=O)/C(C#N)=C/c2c(N3CC(C)OC(C)C3)nc3ccccn3c2=O)cc1 (stereo not drawn) | -46.3% |
| COc1ccc(OC)c(C(=O)NC(CC(N)=O)c2ccc(NCCN3CCCC3)c([N+](=O)[O-])c2)c1 (stereo not drawn) | 8.75% |
| COc1ccc(CCNC(=O)C/C(C)=N/NC(=O)C23CC4CC(CC(C4)C2)C3)cc1OC | 11.7% |
| O=C(CCN1C(=O)COc2ccccc21)N1CCN(c2ccccc2)CC1 | -15% |
| CCOC(=O)CNC(=O)c1cnn2cccnc12 | 2.78% |
| C/C(CC(=O)NC(C)C)=N\NC(=O)C(c1ccccc1)c1ccccc1 | 9.95% |
| COCCCN1C(=O)C(=O)/C(=C(/O)c2ccc3c(c2)OCCO3)C1c1ccc(C(=O)OC)cc1 (stereo not drawn) | 1.43% |
| Br.CCCCn1c(=N)n(CC(=O)c2ccco2)c2ccccc21 | -41.8% |
| Cc1c(CNCCc2ccc(Cl)cc2)c(C(=O)O)c(C)n1Cc1ccccc1 | -50.1% |
| CCOC(=O)C1CN(S(C)(=O)=O)c2cc(CC(=O)OC)ccc2O1 (stereo not drawn) | 1.78% |
| Cc1ccc(-n2c(SCC(=O)N(C)C3CCS(=O)(=O)C3)nc3ccccc3c2=O)cc1 (stereo not drawn) | 11% |
| Cc1cc(=O)[nH]c(SCC(=O)Nc2ccc(C(=O)O)cc2)n1 | 5.37% |
| O=C(NCc1ccc(OC(F)(F)F)cc1)C1CC(c2ccccc2[N+](=O)[O-])=NO1 (stereo not drawn) | -68.3% |
| Cl.O=C(CN1CCC(NC(=O)c2ccccc2F)CC1)Nc1ccc2c(c1)OCCO2 | 6.04% |
| CCCCCCSc1ncc(C#N)c(N)n1 | -4.45% |
| COc1ccc(CNCC(O)(c2ccccc2)c2ccccc2)cc1 | -64% |

| SMILES | hERG current change (%, negative = inhibition) at 10uM |
| --- | --- |
| CCCCCCn1c(CN2CCN(CCO)CC2)nc2c1c(=O)n(C)c(=O)n2C | -38.3% |
| COc1cc2c(cc1OC)C(c1cc(OC)c(OC)cc1[N+](=O)[O-])N(C(C)=O)CC2 (stereo not drawn) | 26% |
| CCC(c1nnnn1CCOC)N1CCN(Cc2ccccc2OC)CC1.Cl (stereo not drawn) | -6.05% |
| Cc1ccc(-c2nc(C#N)c(NCc3ccco3)o2)cc1 | -0.709% |
| COc1cc(C(C)=O)ccc1OCC(O)CN1CCN(c2ccccn2)CC1 (stereo not drawn) | -9.62% |
| CCOC(=O)C1(CCCc2ccccc2)CCN(C2CCC2)CC1 | -74.8% |
| C[C@]12CC[C@@H](O)C[C@H]1CC[C@@H]1[C@@H]2CC[C@]2(C)C(=O)CC[C@@H]12 | -3.43% |
| O=[N+]([O-])c1ccc(CN2CCOCCOCCOCC2)cc1 | -59.1% |
| O=C(CCC(=O)N1CCN(Cc2ccc(F)cc2)CC1)Nc1nnc(C2CCCCC2)s1 | 6.92% |
| CC(C)(C)c1ccc(NC(=O)COc2ccc(-n3ccnc3)cc2)cc1 | -56.5% |
| COc1ccc(/C=C2\SC(=S)N(CCC(=O)NCCCn3ccnc3)C2=O)cc1 | -28.5% |
| O=[N+]([O-])c1ccc(Cc2cncc(O)c2)cc1 | -17.3% |
| O=C(Cc1ccc(F)cc1)N1CCN=C1SCc1ccc([N+](=O)[O-])cc1 | -47.3% |
| O=S(=O)(NCC(c1cccnc1)N1CCOCC1)c1cccs1 (stereo not drawn) | -10.9% |
| COc1ccc(-c2csc(-c3cccs3)n2)c(OC)c1 | 15.8% |
| Cc1cccc(-c2nnn(Cc3nnc(NC(=O)c4ccccc4)s3)n2)c1 | 4.02% |
| CCN(CC)CCN(Cc1cc2ccc(C)cc2[nH]c1=O)C(=O)Nc1ccc(Cl)cc1 | -77.6% |
| COc1cc(C(=O)OCC(=O)Nc2ccc(SC(F)F)cc2)cc(OC)c1OC | -55.7% |
| CCOc1ccc(CN2CCN(Cc3[nH]c4ccccc4c3C)CC2CCO)cc1 (stereo not drawn) | -75.8% |
| COCCCNC(=O)c1ccc2c(c1)OCO2 | -9.98% |
| CCN(CC)CCn1c2c(c(SCC(=O)Nc3ccc(C(C)C)cc3)nc1=O)CCC2 | -56.9% |
